Assay results: PubChem BioAssay (NCATS)
Results filed as inconclusive are left out. The source made the active and inactive calls. Calls come from the whole dose curve; as a rule, active = well fitted curve in the direction sought with a large enough effect; inconclusive = small, poorly fitted or top-dose-only effect, or another doubt; inactive = no such curve, though single readings can be large; an effect the other way counts as inactive or inconclusive.

Target: Rap guanine nucleotide exchange factor 3 (Homo sapiens) (UniProt O95398)
Test: Confirmatory qHTS for antagonist of cAMP-regulated guanine nucleotide exchange factor 3 (EPAC1) (AID 1645880); note: nearly all actives have a fitted effect of over 55% in size
Details: EPAC1 Rap1B-BODIPY-GDP exchange, fluorescence; activity, negative = inhibition: at 115 µM (top of the series)
In short: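 Nucleotide exchange uses 100 nM EPAC1, 250 nM RAP1B-BODIPY-GDP and 50 uM GDP, with compounds in a concentration-titration series. After 5 min at room temperature, fluorescence (480 nm ex/540 nm em) is read every 5 min for 30 min. Data are normalized to control ATA and DMSO.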
Potency is the fitted concentration of half-maximal effect.

Chain of Rap guanine nucleotide exchange factor 3 (Homo sapiens) (O95398 whole entry, looked up): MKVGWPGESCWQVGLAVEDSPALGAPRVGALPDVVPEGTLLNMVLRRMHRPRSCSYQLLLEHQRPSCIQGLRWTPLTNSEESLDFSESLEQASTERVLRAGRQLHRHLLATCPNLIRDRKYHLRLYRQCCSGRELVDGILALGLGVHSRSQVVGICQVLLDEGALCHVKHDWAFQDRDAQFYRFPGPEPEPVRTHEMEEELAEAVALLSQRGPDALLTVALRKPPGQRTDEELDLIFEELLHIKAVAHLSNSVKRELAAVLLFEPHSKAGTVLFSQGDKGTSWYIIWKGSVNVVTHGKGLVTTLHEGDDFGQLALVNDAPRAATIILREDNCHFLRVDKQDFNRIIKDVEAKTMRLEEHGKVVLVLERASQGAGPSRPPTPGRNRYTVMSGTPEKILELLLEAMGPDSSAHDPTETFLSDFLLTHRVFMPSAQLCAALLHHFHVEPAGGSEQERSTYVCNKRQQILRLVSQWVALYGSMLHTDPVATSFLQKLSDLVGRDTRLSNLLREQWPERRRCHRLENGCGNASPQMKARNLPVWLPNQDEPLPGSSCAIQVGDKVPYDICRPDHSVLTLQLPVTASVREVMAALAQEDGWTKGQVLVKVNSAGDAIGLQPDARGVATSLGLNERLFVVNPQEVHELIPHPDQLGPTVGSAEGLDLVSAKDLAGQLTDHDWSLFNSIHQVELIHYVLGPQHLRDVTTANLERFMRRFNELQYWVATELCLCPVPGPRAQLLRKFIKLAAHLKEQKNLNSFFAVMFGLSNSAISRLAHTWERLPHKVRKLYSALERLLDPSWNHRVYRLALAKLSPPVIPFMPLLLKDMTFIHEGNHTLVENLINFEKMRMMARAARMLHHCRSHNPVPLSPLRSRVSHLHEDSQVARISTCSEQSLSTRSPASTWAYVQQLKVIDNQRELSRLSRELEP

Potency, inactive:
Cc1cccc(C)c1-n1nnnc1C(c1ccnc2ccccc12)N(CCC#N)Cc1ccccc1 (stereo not drawn)
COC(=O)C1=CN(Cc2cccs2)C=C(C(=O)OC)C1c1cccc(O)c1
CN(C)CCNC(=O)c1ccc(-c2cn3c(-c4ccc(Oc5ccccc5)cc4)cnc3cn2)cc1
COc1ccc(C2=CC(=O)OC3(CCCCC3)O2)cc1
COc1ccc(Br)cc1CNc1ccc(O)cc1
CCc1nc2c(OCc3ccc(C(F)(F)F)cc3)cccn2c1N(C)C(=O)c1ccc(OC)cc1
CCc1nc2ccccc2c(C(=O)NCc2ccccc2)c1C
Nc1[nH]n2c(=O)cc(-c3ccccc3)nc2c1N=Nc1ccc(S(N)(=O)=O)cc1
O=C1CC2(CCCCC2)Oc2ccc(F)cc21
Cc1cc(C)nc(SCC(=O)c2ccc(Cl)cc2)n1
COc1ccc(OC)c(C(=O)c2ccc(Cl)cc2)c1
C=C(C)Cn1c(C)cc(C)c(S(=O)(=O)c2ccc(C)cc2)c1=O
COc1ccc(C(C(=O)NC(C)(C)C)n2c(=O)c(-c3cc4ccccc4[nH]3)nc3ccccc32)cc1 (stereo not drawn)
CCOc1ccc(C(=O)Nc2c(C(=O)Nc3ccccc3F)oc3ccccc23)cc1OCC
CC1=CC(C)(C)N(C(=O)c2ccc(F)cc2)c2cc3c(cc21)OCO3
CCN(CC)C(=O)Cn1c(SCCOc2ccc(Cl)cc2)nc2ccccc21
O=C1C(O)=CC(=C(c2ccccc2)c2ccccc2)c2ccccc21
O=C(Cc1ccccc1Cl)Nc1ccc(S(=O)(=O)N2CCOCC2)cc1
CC(=O)c1ccc(N2CCN(C(=O)c3cc(-c4cccnc4)nc4ccc(Br)cc34)CC2)cc1
Cc1cc(C)cc(NC(=O)CSc2nnc(-c3cc4occc4n3C)n2-c2ccccc2C)c1

Potency, active:
COc1ccc2nc(N3C(=O)C(O)=C(C(=O)c4ccco4)C3c3ccc(C)o3)sc2c1 (stereo not drawn) 26.9 µM
NC1=C(Cl)C(=O)c2ccc(S(N)(=O)=O)cc2C1=O 75.7 µM
CN(CCC#N)C(=O)COC(=O)c1c2c(nc3ccccc13)/C(=C\c1ccco1)CC2 9.53 µM
Cc1ccc(S(=O)(=O)Nc2ccccc2C(=O)Nc2nc(-c3ccc(F)cc3)cs2)cc1 42.6 µM

Target: Rap guanine nucleotide exchange factor 3 (Homo sapiens) (UniProt O95398)
Test: Confirmatory qHTS for agonist of cAMP-regulated guanine nucleotide exchange factor 3 (EPAC1) (AID 1645881); note: nearly all actives have a fitted effect of over 75% in size
Details: EPAC1 Rap1B BODIPY-GDP exchange fluorescence; series mostly up to 154 µM

Potency, active:
CN1/C(=C\C=C(/C#N)C(=O)Nc2ccc(Cl)cc2)C(C)(C)c2ccccc21 100 µM

Potency, inactive:
COc1cc(/C=C2\SC(=Nc3ccc(Cl)c(C(=O)O)c3)NC2=O)c(Br)c(Br)c1O
Cc1cnc(C(=O)OCC(=O)Nc2ccc(Oc3ccccc3)cc2)cn1
COc1ccc(N=C2NC(=O)S/C2=C\c2ccc(N(C)C)cc2)cc1
Cc1ccc(N(C(=O)c2ccccc2Cl)C2=NC(C)CS2)c(C)c1 (stereo not drawn)
CC(=O)c1ccc(NC(=O)c2ccc3c(c2)C(=O)N(c2ccccn2)C3=O)cc1
O=C(c1ccco1)N1CCn2cccc2C1c1ccccc1 (stereo not drawn)
CCOC(=O)c1c(NC(=O)CSc2nc3ccc(C)cc3[nH]2)sc2c1CC(C)(C)NC2(C)C
C[C@@H]1CC=C[C@H]2[C@H]1C(=O)N(Cc1ccccc1)[C@H]2c1ccc(-c2ccoc2)cc1F
O=C(O)c1ccccc1N=N/C(=N/Nc1cc(S(=O)(=O)O)ccc1O)c1ccccc1
CCC(=O)NC(c1cccs1)c1cc([N+](=O)[O-])c2cccnc2c1O (stereo not drawn)
COC(C(=O)Nc1ccc(Br)cc1F)c1ccccc1 (stereo not drawn)
O=C(O)CSc1cc(NS(=O)(=O)c2ccc(Cl)cc2)c2ccccc2c1O
COc1ccc(NC(=O)COC(=O)c2ccc(S(=O)(=O)N(C)c3ccccc3OC)cc2)cc1OC
O=C(Cc1c(Cl)cccc1Cl)Nc1ccc(S(=O)(=O)Nc2ncccn2)cc1
Cc1cccc(C)c1-n1nnnc1C(c1ccnc2ccccc12)N(CCC#N)Cc1ccccc1 (stereo not drawn)
COC(=O)C1=CN(Cc2cccs2)C=C(C(=O)OC)C1c1cccc(O)c1
COc1ccc2nc(N3C(=O)C(O)=C(C(=O)c4ccco4)C3c3ccc(C)o3)sc2c1 (stereo not drawn)
CN(C)CCNC(=O)c1ccc(-c2cn3c(-c4ccc(Oc5ccccc5)cc4)cnc3cn2)cc1
COc1ccc(C2=CC(=O)OC3(CCCCC3)O2)cc1
NC1=C(Cl)C(=O)c2ccc(S(N)(=O)=O)cc2C1=O
COc1ccc(Br)cc1CNc1ccc(O)cc1
CCc1nc2c(OCc3ccc(C(F)(F)F)cc3)cccn2c1N(C)C(=O)c1ccc(OC)cc1
CN(CCC#N)C(=O)COC(=O)c1c2c(nc3ccccc13)/C(=C\c1ccco1)CC2
CCc1nc2ccccc2c(C(=O)NCc2ccccc2)c1C
Nc1[nH]n2c(=O)cc(-c3ccccc3)nc2c1N=Nc1ccc(S(N)(=O)=O)cc1
O=C1CC2(CCCCC2)Oc2ccc(F)cc21
Cc1cc(C)nc(SCC(=O)c2ccc(Cl)cc2)n1
COc1ccc(OC)c(C(=O)c2ccc(Cl)cc2)c1
C=C(C)Cn1c(C)cc(C)c(S(=O)(=O)c2ccc(C)cc2)c1=O
COc1ccc(C(C(=O)NC(C)(C)C)n2c(=O)c(-c3cc4ccccc4[nH]3)nc3ccccc32)cc1 (stereo not drawn)
CCOc1ccc(C(=O)Nc2c(C(=O)Nc3ccccc3F)oc3ccccc23)cc1OCC
CC1=CC(C)(C)N(C(=O)c2ccc(F)cc2)c2cc3c(cc21)OCO3
Cc1ccc(S(=O)(=O)Nc2ccccc2C(=O)Nc2nc(-c3ccc(F)cc3)cs2)cc1
CCN(CC)C(=O)Cn1c(SCCOc2ccc(Cl)cc2)nc2ccccc21
O=C1C(O)=CC(=C(c2ccccc2)c2ccccc2)c2ccccc21
O=C(Cc1ccccc1Cl)Nc1ccc(S(=O)(=O)N2CCOCC2)cc1
CC(=O)c1ccc(N2CCN(C(=O)c3cc(-c4cccnc4)nc4ccc(Br)cc34)CC2)cc1
Cc1cc(C)cc(NC(=O)CSc2nnc(-c3cc4occc4n3C)n2-c2ccccc2C)c1
